The record followed here is PubChem BioAssay.

Calls of active or inactive are those of the source.

In assay [1] the test system is PRMT1 (protein arginine N-methyltransferase 1). As to the kind of experiment: PRMT1 binders on small-molecule microarrays, primary screen, biochemical, small-molecule microarray, 635 nm fluorescence (AID 1088).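 Note: binding of Prmt1 protein to compounds spotted on small-molecule microarray slides.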 Conditions: small-molecule microarray binding, higher = more signal.
A short description of assay [2]: yeast growth modulation, basal conditions, primary screen, YJM789 clinical isolate, OD600, 24 h (AID 1089).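 Note: growth of clinical yeast isolate S. cerevisiae YJM 789 seeded 1000 cells per well; test concentration not given here.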 Conditions: S. cerevisiae YJM789 growth, higher = more signal, called active from +8 up or from −8 down.
Assay [3] can be described thus: fission yeast growth modulation, primary screen, strain 972, OD600, 24 h, no modulator (AID 1090).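 Note: basal condition with compound alone and no growth modifier present; test concentration not given here.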 Conditions: S. pombe 972 growth, higher = more signal, called active from +8 up or from −8 down.
A short description of assay [4]: S. cerevisiae growth modulation with rapamycin, primary screen, strain BY4716, OD600, 96 h (AID 1091). Note: test concentration not given here. Conditions: higher = more signal, called active from +8 up or from −8 down.
In assay [5] the target is Torsin-1A-interacting protein 2 (Homo sapiens) (UniProt Q8NFQ8). Description: LULL1 binders on small-molecule microarray, primary screen, cell lysate, human LULL1 lysate, 635/667 nm fluorescence (AID 1092).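 Note: probe is lysate of COS7 cells overexpressing human LULL1; score merges per-feature 667 nm fluorescence with signal-to-noise.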 Conditions: hLULL1 lysate binding, 635 nm fluorescence, higher = more signal.
The nature of assay [6]: E. coli growth modulation, two-sided OD650, primary screen, E. coli filamentation project, strain DRC41, 24 h (AID 1093).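 Note: MC1000 strain lacking acrAB efflux and sulA so SOS filamentation is blocked; test concentration not given here.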 Conditions: OD650, 24 h, higher = more signal, called active from +8 up or from −8 down.
Assay [7] can be described thus: small-molecule microarray binders of probe aLefty2, primary screen, biochemical, biotinylated probe, 635/667 nm fluorescence (AID 1094).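 Note: score merges spot fluorescence near 667 nm with spot signal-to-noise ratio.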 Conditions: higher = more signal.
The test system of assay [8] is Noggin (protein binding on small-molecule microarray). Description: Noggin binders on small-molecule microarray, primary screen, biochemical, 635/667 nm fluorescence (AID 1095).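 Note: score merges 667 nm feature fluorescence with signal to noise over triplicate slides.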 Conditions: 635 nm fluorescence, higher = more signal.
In assay [9] the target is Neurogenic locus notch homolog protein 3 (Homo sapiens) (UniProt Q9UM47). Description: NOTCH3 binders on small-molecule microarray, primary screen, biochemical, 635/667 nm fluorescence (AID 1096). Conditions: NOTCH3 binding, 635 nm fluorescence, higher = more signal.
The nature of assay [10]: small-molecule microarray binders of probe aEGFR, primary screen, biochemical, biotinylated probe, 635/667 nm fluorescence (AID 1097).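 Note: probe is a biotinylated anti-EGFR antibody binding compounds printed on slides; score combines fluorescence near 667 nm and signal to noise of each spot.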 Conditions: higher = more signal.
Assay [11] has as its system Plasmodium falciparum Sir2 (PF13_0152, Sir2A). Description: pfSir2 binders on small-molecule microarrays, primary screen, biochemical, small-molecule microarray, 635 nm fluorescence (AID 1098).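 Note: score merges spot fluorescence intensity with its signal-to-noise ratio.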 Conditions: small-molecule microarray binding, fluorescence 635 nm; higher = more signal.
Assay [12] can be described thus: small-molecule microarray binders of probe aDKK1, primary screen, biochemical, biotinylated probe, 635/667 nm fluorescence (AID 1099).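 Note: score merges 667nm spot fluorescence with signal to noise across triplicate slides; reference of the scale not given here.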 Conditions: higher = more signal.
The nature of assay [13]: small-molecule microarray binders of probe aCHRDL2, primary screen, biochemical, biotinylated probe, 635/667 nm fluorescence (AID 1100). Conditions: higher = more signal.
Assay [14] is described as follows: splicing luciferase reporter signal modulators, primary screen, spliceosome inhibition project, cell-based, HEK293, splice +/- reporter (AID 1101).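 Note: HEK293 cells carrying a splicing-competent luciferase reporter gene; test concentration not given here.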 Conditions: luminescence, 24 h, higher = more signal, called active from +8 up or from −8 down. For orientation: A reporter such as luciferase makes a cellular process visible.
Assay [15] concerns the target Fibroblast growth factor 10 (Homo sapiens) (UniProt O15520). As to the kind of experiment: FGF10 binders on small-molecule microarrays, primary screen, biochemical, small-molecule microarray, 635 nm fluorescence (AID 1102). Conditions: FGF10 binding, fluorescence 635 nm, higher = more signal.
Assay [16] relates to glycogen synthase kinase-3 (GSK3A per assay name; protocol says GSK3B). Description: GSK3 binders on small-molecule microarrays, primary screen, biochemical, small-molecule microarray, 635 nm fluorescence, GSK3A (AID 1103). Note: the record names both GSK3A and GSK3B. Conditions: small-molecule microarray binding, fluorescence 635 nm; higher = more signal.
In assay [17] the target is Epidermal growth factor receptor (Homo sapiens) (UniProt P00533). Description: EGFR binders on small-molecule microarrays, primary screen, biochemical, small-molecule microarray, 635 nm fluorescence (AID 1104).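 Note: score merges 667 nm emission intensity with spot signal to noise over triplicate slides.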 Conditions: EGFR binding, higher = more signal.
Assay [18] concerns the target Follistatin-related protein 3 (Homo sapiens) (UniProt O95633). Description: FSTL3 binders on small-molecule microarrays, primary screen, biochemical, small-molecule microarray, 635 nm fluorescence (AID 1105).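 Note: score merges emission near 667 nm and signal to noise per printed spot across three slides.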 Conditions: FSTL3 binding, higher = more signal.
In assay [19] the target is Dickkopf-related protein 1 (Homo sapiens) (UniProt O94907). As to the kind of experiment: DKK1 binders on small-molecule microarrays, primary screen, biochemical, small-molecule microarray, 635 nm fluorescence scan (AID 1106).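 Note: score merges emission near 667 nm with signal to noise over three replicate slides.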 Conditions: DKK1 binding, higher = more signal.
In assay [20] the test system is Inhibin beta A chain (activin A). As to the kind of experiment: INHBA (activin A) binders on microarrays, primary screen, biochemical, small-molecule microarray, 635 nm fluorescence scan (AID 1107).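 Note: mouse activin A protein probed at 4.33 µg/mL on printed slides; score merges bound-protein fluorescence near 667 nm with spot signal-to-noise.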 Conditions: small-molecule microarray binding, higher = more signal.

Sequence of Dickkopf-related protein 1 (Homo sapiens) (O94907 whole entry, looked up): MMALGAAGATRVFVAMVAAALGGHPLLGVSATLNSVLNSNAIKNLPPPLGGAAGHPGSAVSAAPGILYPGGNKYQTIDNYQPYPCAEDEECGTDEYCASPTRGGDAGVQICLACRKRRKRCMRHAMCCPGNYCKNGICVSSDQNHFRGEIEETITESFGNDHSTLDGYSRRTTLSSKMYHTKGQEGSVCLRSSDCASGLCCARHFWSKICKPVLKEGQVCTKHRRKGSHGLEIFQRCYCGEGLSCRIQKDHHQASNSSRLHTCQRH
Sequence of Epidermal growth factor receptor (Homo sapiens) (P00533 whole entry, looked up): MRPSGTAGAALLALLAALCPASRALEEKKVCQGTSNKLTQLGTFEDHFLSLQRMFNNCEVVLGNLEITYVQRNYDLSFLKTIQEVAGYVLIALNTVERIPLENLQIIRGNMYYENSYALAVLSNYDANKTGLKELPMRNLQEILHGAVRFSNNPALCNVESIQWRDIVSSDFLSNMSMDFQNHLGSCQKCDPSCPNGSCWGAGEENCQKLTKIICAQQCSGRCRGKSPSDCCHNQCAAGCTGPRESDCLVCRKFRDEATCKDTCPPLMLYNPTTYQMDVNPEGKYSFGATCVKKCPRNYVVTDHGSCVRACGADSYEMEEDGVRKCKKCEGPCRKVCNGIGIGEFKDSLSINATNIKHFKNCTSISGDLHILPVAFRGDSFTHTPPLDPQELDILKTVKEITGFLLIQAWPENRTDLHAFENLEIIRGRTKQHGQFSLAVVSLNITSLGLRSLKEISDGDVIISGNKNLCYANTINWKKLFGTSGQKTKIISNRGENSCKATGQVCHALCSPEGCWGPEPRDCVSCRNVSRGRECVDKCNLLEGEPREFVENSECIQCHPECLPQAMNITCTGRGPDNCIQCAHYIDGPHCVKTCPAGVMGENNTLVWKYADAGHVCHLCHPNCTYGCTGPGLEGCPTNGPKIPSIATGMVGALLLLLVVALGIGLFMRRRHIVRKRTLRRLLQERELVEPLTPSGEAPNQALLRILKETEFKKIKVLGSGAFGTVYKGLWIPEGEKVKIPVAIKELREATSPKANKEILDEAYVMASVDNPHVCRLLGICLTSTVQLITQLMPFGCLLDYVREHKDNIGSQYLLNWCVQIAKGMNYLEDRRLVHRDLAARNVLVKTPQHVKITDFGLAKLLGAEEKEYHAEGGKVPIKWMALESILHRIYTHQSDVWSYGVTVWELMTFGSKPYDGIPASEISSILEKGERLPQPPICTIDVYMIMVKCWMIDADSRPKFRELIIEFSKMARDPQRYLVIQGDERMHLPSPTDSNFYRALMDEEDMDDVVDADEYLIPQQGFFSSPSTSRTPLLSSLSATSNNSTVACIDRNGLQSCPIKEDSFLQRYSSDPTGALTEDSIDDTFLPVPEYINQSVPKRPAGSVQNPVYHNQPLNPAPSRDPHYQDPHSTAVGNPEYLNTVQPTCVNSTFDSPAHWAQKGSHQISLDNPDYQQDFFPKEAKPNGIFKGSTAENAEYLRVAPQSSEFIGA
Sequence of Torsin-1A-interacting protein 2 (Homo sapiens) (Q8NFQ8 whole entry, looked up): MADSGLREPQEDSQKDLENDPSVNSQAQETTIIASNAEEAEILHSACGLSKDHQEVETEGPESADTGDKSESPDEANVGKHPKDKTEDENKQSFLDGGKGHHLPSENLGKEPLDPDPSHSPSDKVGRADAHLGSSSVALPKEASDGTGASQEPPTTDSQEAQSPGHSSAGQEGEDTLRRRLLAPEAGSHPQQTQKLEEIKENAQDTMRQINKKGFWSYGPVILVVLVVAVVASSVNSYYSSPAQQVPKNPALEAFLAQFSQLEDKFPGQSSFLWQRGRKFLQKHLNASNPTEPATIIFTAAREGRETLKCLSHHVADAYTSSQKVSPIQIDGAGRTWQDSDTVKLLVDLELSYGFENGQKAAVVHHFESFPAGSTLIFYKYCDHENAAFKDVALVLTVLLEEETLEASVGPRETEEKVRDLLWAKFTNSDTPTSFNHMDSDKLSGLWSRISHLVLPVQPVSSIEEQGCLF
Sequence of Follistatin-related protein 3 (Homo sapiens) (O95633 whole entry, looked up): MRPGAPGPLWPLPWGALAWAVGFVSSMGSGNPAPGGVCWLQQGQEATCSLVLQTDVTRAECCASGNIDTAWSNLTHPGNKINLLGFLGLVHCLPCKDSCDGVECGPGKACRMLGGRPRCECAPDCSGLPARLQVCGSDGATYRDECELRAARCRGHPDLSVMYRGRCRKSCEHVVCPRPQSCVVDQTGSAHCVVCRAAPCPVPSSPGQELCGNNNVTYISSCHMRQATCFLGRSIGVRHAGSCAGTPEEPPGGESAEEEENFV
Sequence of Neurogenic locus notch homolog protein 3 (Homo sapiens) (Q9UM47 whole entry, looked up): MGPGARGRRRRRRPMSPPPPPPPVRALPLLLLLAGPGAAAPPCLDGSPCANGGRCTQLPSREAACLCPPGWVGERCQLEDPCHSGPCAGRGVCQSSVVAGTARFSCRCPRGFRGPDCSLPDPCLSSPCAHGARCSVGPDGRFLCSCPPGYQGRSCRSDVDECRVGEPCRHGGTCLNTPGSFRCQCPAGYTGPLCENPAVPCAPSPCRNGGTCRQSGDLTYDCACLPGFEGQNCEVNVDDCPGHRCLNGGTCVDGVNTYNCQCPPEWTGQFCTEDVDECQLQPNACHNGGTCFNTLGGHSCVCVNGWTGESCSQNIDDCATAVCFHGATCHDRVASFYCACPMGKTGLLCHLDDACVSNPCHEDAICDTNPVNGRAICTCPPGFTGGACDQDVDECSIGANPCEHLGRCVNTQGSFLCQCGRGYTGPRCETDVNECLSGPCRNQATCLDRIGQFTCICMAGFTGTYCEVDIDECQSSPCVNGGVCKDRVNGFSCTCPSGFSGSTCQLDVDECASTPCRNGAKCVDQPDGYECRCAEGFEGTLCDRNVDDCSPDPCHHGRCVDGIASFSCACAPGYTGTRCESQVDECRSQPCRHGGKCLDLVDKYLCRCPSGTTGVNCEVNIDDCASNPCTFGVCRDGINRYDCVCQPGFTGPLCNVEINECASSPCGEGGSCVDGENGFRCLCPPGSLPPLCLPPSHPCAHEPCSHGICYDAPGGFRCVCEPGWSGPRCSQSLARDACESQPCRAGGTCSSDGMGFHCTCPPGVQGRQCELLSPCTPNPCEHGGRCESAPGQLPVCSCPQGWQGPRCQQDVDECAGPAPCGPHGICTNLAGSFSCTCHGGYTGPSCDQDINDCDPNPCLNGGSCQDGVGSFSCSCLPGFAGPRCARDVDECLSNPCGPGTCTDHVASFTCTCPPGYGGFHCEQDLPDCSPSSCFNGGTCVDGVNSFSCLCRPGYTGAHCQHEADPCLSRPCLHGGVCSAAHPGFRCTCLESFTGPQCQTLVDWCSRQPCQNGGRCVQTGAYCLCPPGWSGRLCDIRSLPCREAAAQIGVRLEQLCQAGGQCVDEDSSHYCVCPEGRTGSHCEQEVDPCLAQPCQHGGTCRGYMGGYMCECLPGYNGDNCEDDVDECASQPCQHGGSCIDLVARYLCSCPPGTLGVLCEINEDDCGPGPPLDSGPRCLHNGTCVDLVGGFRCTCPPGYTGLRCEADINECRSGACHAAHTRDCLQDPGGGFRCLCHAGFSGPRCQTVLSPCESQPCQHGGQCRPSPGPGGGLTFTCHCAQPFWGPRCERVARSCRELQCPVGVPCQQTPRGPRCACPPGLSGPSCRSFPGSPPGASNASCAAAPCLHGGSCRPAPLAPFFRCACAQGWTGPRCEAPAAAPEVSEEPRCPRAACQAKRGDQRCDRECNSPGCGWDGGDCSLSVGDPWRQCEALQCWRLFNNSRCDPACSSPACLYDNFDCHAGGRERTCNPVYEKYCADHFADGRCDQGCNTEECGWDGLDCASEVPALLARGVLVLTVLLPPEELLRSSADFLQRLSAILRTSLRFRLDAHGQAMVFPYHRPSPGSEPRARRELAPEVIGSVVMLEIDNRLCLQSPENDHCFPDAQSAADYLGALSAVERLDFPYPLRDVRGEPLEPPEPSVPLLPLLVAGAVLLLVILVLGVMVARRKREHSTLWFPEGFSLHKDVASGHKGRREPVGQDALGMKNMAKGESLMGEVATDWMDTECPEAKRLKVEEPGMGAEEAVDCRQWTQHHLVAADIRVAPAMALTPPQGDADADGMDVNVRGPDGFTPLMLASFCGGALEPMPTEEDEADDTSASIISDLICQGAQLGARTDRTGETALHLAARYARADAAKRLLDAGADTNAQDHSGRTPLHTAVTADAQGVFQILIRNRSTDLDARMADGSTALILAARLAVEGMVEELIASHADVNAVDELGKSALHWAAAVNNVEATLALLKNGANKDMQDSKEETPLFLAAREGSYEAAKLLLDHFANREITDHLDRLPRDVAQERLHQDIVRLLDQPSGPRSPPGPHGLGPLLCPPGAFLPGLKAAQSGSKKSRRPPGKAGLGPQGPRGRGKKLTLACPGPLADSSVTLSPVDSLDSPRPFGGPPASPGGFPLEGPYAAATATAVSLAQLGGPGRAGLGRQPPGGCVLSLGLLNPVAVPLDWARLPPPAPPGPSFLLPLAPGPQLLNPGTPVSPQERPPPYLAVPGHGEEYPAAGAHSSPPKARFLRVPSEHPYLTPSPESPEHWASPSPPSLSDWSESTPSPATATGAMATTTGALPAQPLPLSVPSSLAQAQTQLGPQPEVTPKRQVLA
Sequence of Fibroblast growth factor 10 (Homo sapiens) (O15520 whole entry, looked up): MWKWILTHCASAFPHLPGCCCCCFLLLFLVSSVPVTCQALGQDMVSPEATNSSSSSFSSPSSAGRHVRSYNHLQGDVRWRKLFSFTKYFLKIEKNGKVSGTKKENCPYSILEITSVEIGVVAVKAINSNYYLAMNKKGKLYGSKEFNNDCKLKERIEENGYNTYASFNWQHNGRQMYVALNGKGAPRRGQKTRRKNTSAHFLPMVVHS

With `COc1cccc([C@@H]2[C@@H](C)CC[C@H]3C(=O)N4[C@H](c5cccc(OC)c5)[C@@H](C)CC[C@H]4C(=O)N23)c1`, the composite z-score is 0.606 in assay [1]; 0.474 in assay [5]; -0.138 in assay [7]; 0.603 in assay [8]; 1.05 in [9]; -0.0082 in [10]. The composite z-score is 0.168 in assay [11]; -0.271 in assay [12]; -0.521 in [13]; 0.614 in [15]; 0.802 in assay [16]; 0.518 in [17]. Moreover, the figures for the composite z-score in [18], in assay [19] and in assay [20] were 0.75, 0.558 and -0.185, respectively. The z-score was -2.34 (inactive) in assay [2]; -1.46 (inactive) in [3]; -0.616 (inactive) in assay [4]; 0.368 (inactive) in [6]; -1.59 (inactive) in [14].
Turning to `CO[C@H]1O[C@H](CO)[C@@H](OC(=O)Nc2ccc(Oc3ccccc3)cc2)[C@H](OC(=O)Nc2ccccc2-c2ccccc2)[C@H]1OC(=O)Nc1ccccc1-c1ccccc1`, the composite z-score in [1] came out at 1.54; in assay [5], 3.28; in assay [7], 0.218; in assay [8], 1.23; in assay [9] it was 1.06; in [10] it was 0.242. In addition, the composite z-score came out at 1.35 in assay [11]; 0.542 in assay [12]; 0.748 in assay [13]; 1.14 in assay [15]; 1.34 in assay [16]; 0.528 in assay [17]. Also, the composite z-score is 1.36 in [18], 0.538 in assay [19] and 0.187 in assay [20]. In addition, the z-score was 3.07 (inactive) in assay [2]; 1.84 (inactive) in assay [3]; 0.792 (inactive) in [4]; 2.45 (inactive) in assay [6]; 2.76 (inactive) in [14].
Turning to `CSCC[C@@H]1NC(=O)CC=C[C@@H](C)COC(=O)[C@H](CCSC)NC(=O)CC=C[C@@H](C)COC1=O`, the composite z-score was -0.153 in [1]; -0.452 in assay [5]; -0.137 in assay [7]; 0.877 in assay [8]; -0.35 in assay [9]; -0.128 in assay [10]. Also, the composite z-score was -0.191 in assay [11]; -0.396 in assay [12]; -0.607 in assay [13]; 0.435 in [15]; 0.0287 in assay [16]; 0.434 in assay [17]. For the same molecule, the values for the composite z-score in [18], in assay [19] and in [20] were 0.678, 1.12 and -0.149, respectively. The z-score was -0.981 (inactive) in assay [2]; -1.12 (inactive) in assay [3]; -1.03 (inactive) in assay [4]; -0.566 (inactive) in [6]; -1.02 (inactive) in assay [14].
As to `[N-]=[N+]=Nc1ccccc1C[C@@]1(C(=O)N2CCOCC2)N=C(c2ccc(OCCCO)cc2)O[C@@H]1c1ccccc1N=[N+]=[N-]`, the composite z-score in assay [1] was 1.56; in assay [5], 2.32; in assay [7], 0.369; in [8], 0.8; in assay [9], 1.09; in [10] it was 0.0477. The composite z-score in [11] worked out at 0.668; in [12], 1.35; in assay [13], 1.13; in assay [15], 0.997; in assay [16], 1.29; in [17] it was 0.215. Moreover, the results for the composite z-score in assay [18], in [19] and in assay [20] were 1.28, 0.444 and 0.937, respectively. Moreover, the z-score in assay [2] was -0.822 (inactive); in assay [3], -2.95 (inactive); in assay [4], 1.56 (inactive); in assay [6] it was 2.13 (inactive); in assay [14], 0.144 (inactive).
Turning to `CCOC(=O)C1=CCC(c2cccc3ccccc23)N(S(=O)(=O)c2ccc(C)cc2)C1` (stereo not given), the composite z-score was 0.614 in assay [1]; 1.64 in assay [5]; 0.346 in assay [7]; -0.375 in assay [8]; 0.976 in [9]; 0.211 in assay [10]. Further, the composite z-score in [11] amounted to 0.471; in assay [12], 0.981; in assay [13], 0.596; in assay [15] it was 0.279; in assay [16] it was 0.912; in assay [17], 0.385. For the same molecule, the composite z-score was 0.681 in [18], -0.141 in assay [19] and 1.41 in [20]. Further, the z-score in assay [2] is -0.109 (inactive); in [3], 1.4 (inactive); in assay [4] it was 3.55 (inactive); in [6] it was -0.461 (inactive); in assay [14], 0.664 (inactive).
Regarding `COc1ccc([Si](C)(C)[C@@H]2[C@@H](CCO)O[C@]3(C(=O)N(Cc4ccc(NC(=O)[C@H](C)O)cc4)c4ccccc43)[C@H]2C)cc1`, the composite z-score in [1] was 1.47; in [5], 2.42; in [7], 0.12; in assay [8] it was 0.123; in assay [9], 0.62; in assay [10], -0.102. The composite z-score in assay [11] turned out to be 1.3; in assay [12], 0.305; in assay [13], 0.161; in [15] it was 0.245; in assay [16] it was 0.993; in assay [17], 0.226. For the same molecule, the composite z-score in [18] turned out to be 0.335; in assay [19] it was 0.0302; in assay [20], 0.316. The z-score in assay [2] is 3.17 (inactive); in assay [3] it was -1.06 (inactive); in assay [4], 14.8 (active); in assay [6] it was 1.78 (inactive); in [14], -4.19 (inactive).
